For some assays here: Results with a measured potency or affinity are listed apart.
Columns and labels:
Set-up in all cases: scale not given: direction of the effect not stated beside the values
[1] = molecular target: Protein translocase subunit SecA (Escherichia coli (strain K12)) (UniProt P10408); experiment: Assay to Identify E. coli SecA ATPase Inhibitors; assay type: functional; conditions: 30 µM
[2] = molecular target: T1, Ubiquitin-activating enzyme e1, putative (Leishmania donovani (strain BPK282A1)) (UniProt E9BSI1); experiment: Leishmania donovani Ubiquitin Activating Enzyme (LdE1); assay type: functional; conditions: 30 µM
T1 sequence (whole entry): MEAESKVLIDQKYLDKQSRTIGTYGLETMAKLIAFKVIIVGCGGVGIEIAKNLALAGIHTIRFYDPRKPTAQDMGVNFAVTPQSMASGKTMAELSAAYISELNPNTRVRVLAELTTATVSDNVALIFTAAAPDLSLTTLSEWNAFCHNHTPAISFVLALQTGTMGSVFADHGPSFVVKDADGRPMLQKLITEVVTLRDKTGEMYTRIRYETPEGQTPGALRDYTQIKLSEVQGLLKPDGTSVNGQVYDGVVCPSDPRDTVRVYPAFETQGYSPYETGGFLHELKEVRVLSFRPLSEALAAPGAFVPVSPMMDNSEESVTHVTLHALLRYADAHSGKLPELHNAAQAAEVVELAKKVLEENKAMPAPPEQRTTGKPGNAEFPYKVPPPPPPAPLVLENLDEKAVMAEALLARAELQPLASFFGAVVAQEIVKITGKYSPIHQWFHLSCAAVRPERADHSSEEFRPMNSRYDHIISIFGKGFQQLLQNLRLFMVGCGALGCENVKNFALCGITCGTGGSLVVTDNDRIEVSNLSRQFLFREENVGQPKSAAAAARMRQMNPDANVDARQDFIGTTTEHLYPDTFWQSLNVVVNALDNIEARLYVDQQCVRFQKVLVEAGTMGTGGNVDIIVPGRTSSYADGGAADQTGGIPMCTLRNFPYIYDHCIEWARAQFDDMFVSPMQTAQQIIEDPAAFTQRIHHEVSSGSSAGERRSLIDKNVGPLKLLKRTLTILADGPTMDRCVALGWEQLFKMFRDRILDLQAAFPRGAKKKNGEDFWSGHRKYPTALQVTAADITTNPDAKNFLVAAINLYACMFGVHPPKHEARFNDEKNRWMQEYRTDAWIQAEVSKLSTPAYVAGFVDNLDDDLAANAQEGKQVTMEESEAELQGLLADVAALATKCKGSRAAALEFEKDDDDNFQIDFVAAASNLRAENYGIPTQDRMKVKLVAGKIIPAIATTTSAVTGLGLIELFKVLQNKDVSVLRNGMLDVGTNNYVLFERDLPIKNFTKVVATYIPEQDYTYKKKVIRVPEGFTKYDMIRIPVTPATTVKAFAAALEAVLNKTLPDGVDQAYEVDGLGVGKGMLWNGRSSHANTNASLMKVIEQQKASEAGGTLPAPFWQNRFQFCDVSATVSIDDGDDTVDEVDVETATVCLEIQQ

[3] = molecular target: AMP-activated protein kinase, AMPK (Homo sapiens) (UniProt P54646+O43741+P54619+Q9UGJ0+Q9Y478+Q13131+Q9UGI9); experiment: AMP-dependent Kinase enzyme assay. An in vitro enzyme assay that detects ADP turnover that is directly proportional to AMPK activity. This uses naive AMPK that is activated during the assay with MK-8722; assay type: functional; conditions: 30 µM
[4] = molecular target: Sialic acid-binding Ig-like lectin 9 (Homo sapiens) (UniProt Q9Y336); experiment: Hs-Siglec9 ALPHAscreen SOP 20170721; conditions: 10 µM
Sialic acid-binding Ig-like lectin 9 (Homo sapiens), sequence (Q9Y336 whole entry): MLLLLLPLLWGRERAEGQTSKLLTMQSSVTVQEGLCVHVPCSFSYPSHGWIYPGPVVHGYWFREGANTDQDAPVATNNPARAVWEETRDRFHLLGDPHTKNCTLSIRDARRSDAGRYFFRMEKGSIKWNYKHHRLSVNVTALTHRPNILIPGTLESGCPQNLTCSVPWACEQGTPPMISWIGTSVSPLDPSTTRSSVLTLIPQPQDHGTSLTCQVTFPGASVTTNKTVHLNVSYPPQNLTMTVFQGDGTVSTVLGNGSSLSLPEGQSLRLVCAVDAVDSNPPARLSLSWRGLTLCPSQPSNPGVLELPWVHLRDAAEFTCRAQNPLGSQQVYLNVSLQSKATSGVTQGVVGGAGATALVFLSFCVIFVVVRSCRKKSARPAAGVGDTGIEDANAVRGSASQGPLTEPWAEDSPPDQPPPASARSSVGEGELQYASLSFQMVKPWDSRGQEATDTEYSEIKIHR

[5] = tested on: Trypanosoma cruzi; experiment: Trypanosoma cruzi phosphomannomutase and mannose-1-phosphate guanylyltransferase assay; assay type: functional; conditions: 10 µM
[6] = molecular target: T2, Arginase-2, mitochondrial (Homo sapiens) (UniProt P78540); experiment: in vitro enzyme assay to detect the production of urea directly proportional to the activity of Arginase II; assay type: functional; conditions: 33.3 µM; also: in the data most compounds retested in dose-response had high values
T2 sequence (whole entry): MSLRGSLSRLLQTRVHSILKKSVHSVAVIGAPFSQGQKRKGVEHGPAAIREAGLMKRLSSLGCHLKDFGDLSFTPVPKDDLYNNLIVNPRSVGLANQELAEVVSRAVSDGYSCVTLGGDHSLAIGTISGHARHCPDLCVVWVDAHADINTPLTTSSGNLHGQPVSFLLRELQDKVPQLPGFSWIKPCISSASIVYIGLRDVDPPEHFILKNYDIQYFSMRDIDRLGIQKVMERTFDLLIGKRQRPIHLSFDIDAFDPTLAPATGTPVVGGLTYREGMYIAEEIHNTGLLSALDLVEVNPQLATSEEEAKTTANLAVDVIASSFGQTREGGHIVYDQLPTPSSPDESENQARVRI

[7] = molecular target: T3, Proteasome subunit beta (Trypanosoma cruzi) (UniProt O96673); experiment: Trypanosoma cruzi proteasome chymotrypsin-like activity (TcProtChymo) assay.; also: in the data most compounds retested in dose-response had high values; assay type: functional; conditions: 9.37 µM
T3 sequence (whole entry): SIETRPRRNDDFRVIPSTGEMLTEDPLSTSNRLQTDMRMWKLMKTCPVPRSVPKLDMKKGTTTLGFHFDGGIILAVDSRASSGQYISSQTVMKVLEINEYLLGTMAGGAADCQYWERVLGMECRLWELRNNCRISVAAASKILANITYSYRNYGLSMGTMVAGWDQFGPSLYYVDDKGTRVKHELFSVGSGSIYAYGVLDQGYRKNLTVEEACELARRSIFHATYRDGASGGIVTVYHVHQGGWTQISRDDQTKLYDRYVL

[8] = species on record: Homo sapiens; experiment: To identify inhibition of the IFN signalling (Jak-Stat) pathway via expression of an eGFP reporter gene under the control of an IFN-stimulated response element (ISRE) containing MxA promoter.; assay type: functional; conditions: 30 µM
[9] = molecular target: T4, Tyrosyl-tRNA synthetase, putative (Trypanosoma cruzi (strain CL Brener)) (UniProt Q4DSP6); experiment: Trypanosoma cruzi tyrosyl tRNA synthetase (TcYRS) _High Tyrosine SOP; assay type: functional; conditions: 30 µM; also: in the data most compounds retested in dose-response had high values
T4 sequence (whole entry): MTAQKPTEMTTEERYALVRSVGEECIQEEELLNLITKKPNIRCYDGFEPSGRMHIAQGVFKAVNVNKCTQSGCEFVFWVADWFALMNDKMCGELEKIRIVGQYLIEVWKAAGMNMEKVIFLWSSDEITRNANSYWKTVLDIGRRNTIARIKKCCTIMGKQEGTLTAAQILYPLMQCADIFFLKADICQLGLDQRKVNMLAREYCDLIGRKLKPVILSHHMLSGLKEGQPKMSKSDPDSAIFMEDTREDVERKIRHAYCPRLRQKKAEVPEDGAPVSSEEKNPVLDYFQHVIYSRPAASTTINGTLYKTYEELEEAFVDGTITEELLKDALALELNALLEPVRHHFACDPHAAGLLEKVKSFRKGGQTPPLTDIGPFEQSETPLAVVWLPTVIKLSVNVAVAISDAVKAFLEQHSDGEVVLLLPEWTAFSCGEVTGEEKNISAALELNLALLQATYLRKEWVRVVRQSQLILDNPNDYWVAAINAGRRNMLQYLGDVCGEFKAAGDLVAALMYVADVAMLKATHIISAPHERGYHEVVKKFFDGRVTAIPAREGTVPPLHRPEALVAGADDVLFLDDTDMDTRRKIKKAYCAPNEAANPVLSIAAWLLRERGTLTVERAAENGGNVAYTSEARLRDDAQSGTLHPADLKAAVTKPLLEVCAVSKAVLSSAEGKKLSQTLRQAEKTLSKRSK

[10] = molecular target: T4, Tyrosyl-tRNA synthetase, putative (Trypanosoma cruzi (strain CL Brener)); experiment: Trypanosoma cruzi tyrosyl tRNA synthetase (TcYRS) SOP; assay type: functional; conditions: 30 µM
[11] = molecular target: Chromo domain-containing protein 1 (Saccharomyces cerevisiae (strain ATCC 204508 / S288c) (Baker's yeast)) (UniProt P32657); experiment: ScCHD-1 Enzyme Inhibition Assay; assay type: functional; conditions: 30 µM; also: in the data most compounds retested in dose-response had high values
Chromo domain-containing protein 1 (Saccharomyces cerevisiae (strain ATCC 204508 / S288c) (Baker's yeast)), sequence (P32657 whole entry, the tested form may be a part): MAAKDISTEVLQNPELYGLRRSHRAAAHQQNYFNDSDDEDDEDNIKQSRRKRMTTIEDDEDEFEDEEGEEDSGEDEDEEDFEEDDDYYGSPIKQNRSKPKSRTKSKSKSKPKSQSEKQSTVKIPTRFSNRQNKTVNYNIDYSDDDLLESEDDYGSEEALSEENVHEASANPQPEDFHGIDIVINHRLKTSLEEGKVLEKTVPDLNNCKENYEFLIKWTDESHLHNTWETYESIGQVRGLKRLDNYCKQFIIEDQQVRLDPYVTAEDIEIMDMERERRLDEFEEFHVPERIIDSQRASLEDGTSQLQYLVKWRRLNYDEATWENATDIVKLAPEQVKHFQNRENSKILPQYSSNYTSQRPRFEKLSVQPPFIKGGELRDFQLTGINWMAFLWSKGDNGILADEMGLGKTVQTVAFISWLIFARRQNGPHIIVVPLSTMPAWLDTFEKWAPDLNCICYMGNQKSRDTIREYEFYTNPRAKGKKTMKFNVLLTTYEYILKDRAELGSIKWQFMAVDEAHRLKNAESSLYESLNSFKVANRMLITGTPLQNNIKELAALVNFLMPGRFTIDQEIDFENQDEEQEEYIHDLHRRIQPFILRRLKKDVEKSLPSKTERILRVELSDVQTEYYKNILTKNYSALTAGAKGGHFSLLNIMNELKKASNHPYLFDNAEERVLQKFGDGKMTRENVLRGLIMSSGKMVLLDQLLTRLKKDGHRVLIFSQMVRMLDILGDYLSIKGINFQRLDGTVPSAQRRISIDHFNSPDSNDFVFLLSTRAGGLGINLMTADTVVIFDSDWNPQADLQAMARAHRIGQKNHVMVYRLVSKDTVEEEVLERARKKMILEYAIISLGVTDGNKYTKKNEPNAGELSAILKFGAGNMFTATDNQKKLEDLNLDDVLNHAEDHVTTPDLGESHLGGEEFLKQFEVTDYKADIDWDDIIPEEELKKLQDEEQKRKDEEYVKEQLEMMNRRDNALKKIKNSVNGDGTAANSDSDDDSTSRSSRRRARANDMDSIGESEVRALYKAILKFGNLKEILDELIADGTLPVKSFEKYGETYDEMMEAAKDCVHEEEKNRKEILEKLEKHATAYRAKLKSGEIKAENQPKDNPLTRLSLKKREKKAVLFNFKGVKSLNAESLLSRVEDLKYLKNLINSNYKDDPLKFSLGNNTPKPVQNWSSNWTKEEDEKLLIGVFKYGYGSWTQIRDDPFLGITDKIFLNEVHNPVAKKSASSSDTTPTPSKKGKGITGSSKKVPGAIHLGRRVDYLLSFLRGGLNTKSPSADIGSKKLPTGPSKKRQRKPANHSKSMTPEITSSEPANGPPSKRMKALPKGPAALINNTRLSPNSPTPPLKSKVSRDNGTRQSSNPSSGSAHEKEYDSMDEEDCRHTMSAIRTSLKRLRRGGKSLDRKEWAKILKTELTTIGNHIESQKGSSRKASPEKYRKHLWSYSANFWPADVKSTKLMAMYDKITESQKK

Protein translocase subunit SecA (Escherichia coli (strain K12)), sequence (P10408 whole entry): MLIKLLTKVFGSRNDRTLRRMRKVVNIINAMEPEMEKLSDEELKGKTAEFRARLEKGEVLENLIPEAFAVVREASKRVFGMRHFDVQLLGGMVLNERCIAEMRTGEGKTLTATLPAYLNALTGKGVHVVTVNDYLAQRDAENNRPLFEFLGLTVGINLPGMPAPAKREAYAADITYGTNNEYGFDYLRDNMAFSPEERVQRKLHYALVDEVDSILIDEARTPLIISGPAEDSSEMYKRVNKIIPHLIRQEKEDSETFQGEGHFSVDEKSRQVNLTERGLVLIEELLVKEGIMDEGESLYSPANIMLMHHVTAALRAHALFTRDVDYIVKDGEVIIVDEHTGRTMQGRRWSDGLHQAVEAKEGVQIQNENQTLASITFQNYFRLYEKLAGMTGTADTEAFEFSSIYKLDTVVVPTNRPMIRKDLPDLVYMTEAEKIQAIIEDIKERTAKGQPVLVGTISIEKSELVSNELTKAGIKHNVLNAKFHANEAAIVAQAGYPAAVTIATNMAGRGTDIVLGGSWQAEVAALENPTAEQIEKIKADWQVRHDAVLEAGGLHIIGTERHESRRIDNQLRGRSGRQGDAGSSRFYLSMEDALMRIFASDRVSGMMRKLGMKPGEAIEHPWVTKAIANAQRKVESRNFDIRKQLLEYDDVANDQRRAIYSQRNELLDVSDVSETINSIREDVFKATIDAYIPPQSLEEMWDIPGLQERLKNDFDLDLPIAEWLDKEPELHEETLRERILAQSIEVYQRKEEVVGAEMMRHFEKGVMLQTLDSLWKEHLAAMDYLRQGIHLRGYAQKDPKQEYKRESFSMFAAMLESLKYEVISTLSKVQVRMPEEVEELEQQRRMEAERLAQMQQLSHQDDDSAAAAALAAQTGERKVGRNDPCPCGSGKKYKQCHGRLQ

Compound	Percent Effect [1] [%]	Percent Effect [2] [%]	Percent Effect [3] [%]	Percent Effect [4] [%]	Percent Effect [5] [%]	Percent Effect [6] [%]	Percent Effect [7] [%]	Percent Effect [8] [%]	Percent Effect [9] [%]	Percent Effect [10] [%]	Percent Effect [11] [%]
Cc1nn(C)c(N(C)C)c1CNCc1cccnc1	-5.22	-2.7	-6.42	-9.25	-5.38	-1.74	12.4	-10.3	-4.3	-6.17	-0.598
O=C(c1ccc(N2CCCC2)nn1)N1CCCC(n2cccn2)C1 (stereo unspecified)	-6.6	10.5	-3	-5.01	-6.44	5.4	5.33	-4.4	4.43	3.7	1.12
O=C(NCCS(=O)(=O)N1CCc2ccccc21)c1c(O)cc(F)cc1F	-5.35	2.6	-0.496	-10.7	4.41	-6.11	8	4.49	-12.4	0	-23.1
CC(C)CN1CCN(C(=O)Nc2cc(C(F)(F)F)c[nH]c2=O)CC1	-3.29	2.6	6.98	4.09	-2.06	2.13	3.55	20.1	5.83	12.2	-7.11
COCCN1C(=O)C[C@H]2[C@H]1CCN2Cc1cccc(C#N)c1	-2.88	2.67	7.27	-1.09	-2.95	3.03	5.9	6.32	1.06	1.28	1.66
c1ccc(CN2CCCC2Cn2cncn2)nc1 (stereo unspecified)	-2.52	-2.53	3.76	6.27	3.87	-0.76	5.32	-14.3	9.36	3.8	-4.39
CC(C)c1nccn1-c1cccc(C2CCN(C)CC2)n1	-4.43	9.46	4.91	-4.03	4.54	-5.8	14.2	0.127	1.07	6.49	-24.6
CN(CCc1ccccc1)Cc1cc(C(=O)N2CCCC2(C)C)no1	8.96	13.7	-8.24	6.18	-2.38	-17.6	11	33.7	8.33	11.1	-0.0446
CCOc1ccnc(N2CCN(C(=O)c3cccnc3O)CC2)n1	-3.86	17.7	-4.02	2.97	0.283	4.56	4.5	2.56	15.3	26.6	-4.5
Clc1ccc2cccnc2c1CN1CCCC(Cn2cncn2)C1 (stereo unspecified)	-4.92	0	-3.69	7.75	0.279	1.66	12	18.1	7.92	13.4	3.69
CCOc1cc(C(=O)N2CCCC(c3cc(C(N)=O)[nH]n3)C2)ccn1 (stereo unspecified)	-4.21	10.5	5.83	-2.38	7.94	0	5.5	-0.364	3.45	16.1	-0.329
O=S(=O)(NCc1ccccc1Cn1cncn1)C1CCCC1	-2.89	8.86	4.47	2.98	-3.59	1.5	10.1	5.73	8.33	12.7	-12.6
CNc1cc(CNC(=O)c2ccccc2)nc(-c2ccncc2)n1	-5.75	9.46	9.36	-2.66	3.56	-71.7	15.8	1.41	5.38	14.3	-13.8
CN1CCc2cc(C(CNS(=O)(=O)c3cccs3)N3CCCC3)ccc21 (stereo unspecified)	-1.64	13	7.05	-7.92	-5.42	-9.68	8.88	12.5	0	8.97	-8.44
CCc1nnc2n1CC(CNCc1ccncc1)CC2 (stereo unspecified)	1.7	4.17	-9.25	-5.88	-3.6	5.3	19.6	-6.46	5.26	0	-3.45
O=S1(=O)c2ccccc2C2(CCN(Cc3ccccc3)C2)N1CC1CC1 (stereo unspecified)	-1.03	0	12.2	4.58	1.18	2.1	-0.264	32.1	3.19	3.85	2.59
